What all share (assay): NCI-60 one-dose screen, 48 h (100 = growth as untreated, 0 = no growth, -100 = all killed)
Details in all cases: 10 µM unless noted

For assay [1], the system named is SK-MEL-2 melanoma.
For assay [2], the system named is EKVX NSCLC.
In assay [3] the test system is SN12C renal.
Assay [4] concerns UO-31 renal.
Assay [5] has as its system TK-10 renal.
For assay [6], the system named is ACHN renal.
Assay [7] has as its system CAKI-1 renal.
The subject of assay [8] is A498 renal.
The subject of assay [9] is CCRF-CEM leukemia.
For assay [10], the system named is MOLT-4 leukemia.
The test system of assay [11] is SR leukemia.
Assay [12] concerns RPMI-8226 leukemia.
Assay [13] has as its system OVCAR-8 ovarian.
The subject of assay [14] is OVCAR-5 ovarian.
In assay [15] the test system is OVCAR-4 ovarian.
Assay [16] has as its system SK-OV-3 ovarian.
Assay [17] concerns IGROV1 ovarian.
For assay [18], the system named is OVCAR-3 ovarian.
The test system of assay [19] is HS 578T breast.
Assay [20] relates to NCI/ADR-RES ovarian.

Each structure is given as a SMILES string. About 83,000 compounds went through this panel and 20% of them were active in at least one assay; those are over-represented in the sample as a whole.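 Each cell line was grown in a 96-well plate and treated with one concentration of compound for 48 hours. Values below 10 were considered active.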 A number with no mark means an inactive call. Activity calls are given as the source filed them.

`COc1ccc(/C=C(\C#N)n2nnc3cc(F)c(F)cc32)cc1`: the growth in assay [1] was 50.9%; in assay [2] it was 51.9%; in assay [3] it was 58.9%; in assay [4], 52.8%; in [5], 72.4%; in assay [6] it was 55.4%. The growth is 54.4% in assay [7]; 76.2% in [8]; 24.3% in assay [9]; 22.4% in [10]; 12.9% in assay [11]; 70.5% in [12]. The growth in [13] is 70.1%; in assay [14], 56.3%; in [15] it was 74%; in assay [16], 69.6%; in [17], 39.7%; in [18], 21.5%. For the same compound, the growth was 92.1% in [19] and 19.6% in [20].

As to `CC(=O)N1N=C(c2ccc(Nc3nc(Nc4ccccc4)nc(Nc4ccccc4)n3)cc2)CC1c1cccc([N+](=O)[O-])c1` (stereo not given), the growth in assay [1] is 60.6%; in assay [2], 77.3%; in [3] it was 96.3%; in assay [4], 63.9%; in assay [5], 127%; in assay [6] it was 94.2%. Also, the growth was 91.7% in assay [7]; 94.5% in assay [8]; 94.3% in assay [9]; 84.5% in [10]; 83.8% in assay [11]; 68% in assay [12]. The growth in assay [13] is 92.6%; in assay [14], 87.6%; in assay [15], 91.2%; in [16], 103%; in [17] it was 79.4%; in assay [18], 98.1%. The growth is 88.6% in assay [19] and 94.7% in [20].

As to `Cc1cc(C(=O)Nc2ncc(Cc3cccc(C(F)(F)F)c3)s2)c2ccccc2n1`, the growth in [1] is -16% (active); in assay [2], 43.2%; in assay [3] it was 47.7%; in [4], 29%; in [5], 49.5%; in [6], 28.1%. Besides, the growth in assay [7] was 13.3%; in [8], 0.174% (active); in assay [9] it was 11.8%; in [10], 14.9%; in assay [11] it was 9.35% (active); in assay [12], 33.9%. Further, the growth in [13] was 43.4%; in assay [14] it was 47.7%; in assay [15] it was 42.4%; in assay [16], 36%; in [17] it was 31.5%; in assay [18], 13.3%. Also, the growth in assay [19] was -0.594% (active); in [20], 16.4%.

For `Cc1nc2sc(C(=O)Nc3cccc(Br)c3)c(N)c2cc1C(O)c1ccccc1` (stereo not given), the growth is 47.2% in assay [1]; 48.5% in assay [2]; 22.4% in assay [3]; 48.4% in assay [4]; 58% in [5]; 33.2% in [6]. Moreover, the growth in assay [7] was 46.4%; in [8] it was 5.68% (active); in [9] it was 15.7%; in assay [10] it was 17.1%; in assay [11], 13.4%; in [12], 11.1%. In addition, the growth in assay [13] was 20.8%; in assay [14] it was 57%; in [15], 70.5%; in assay [16] it was 35.6%; in assay [17], 32.1%; in assay [18], 8.16% (active). Further, the growth in assay [19] is 21%; in assay [20], 11.7%.

`COc1cc(/C=C2/C=C(c3ccccc3)N(CCc3ccc(S(N)(=O)=O)cc3)C2=O)cc(OC)c1OC`: the growth in [1] is 104%; in assay [2] it was 105%; in assay [3], 105%; in assay [4] it was 87.8%; in assay [5] it was 96.2%; in [6], 103%. In addition, the growth was 99.1% in [7]; 86.6% in assay [8]; 91% in assay [9]; 83.1% in assay [10]; 82.4% in [11]; 66.8% in assay [12]. The growth is 91.6% in assay [13]; 118% in assay [14]; 101% in [15]; 103% in [16]; 101% in assay [17]; 110% in assay [18]. Besides, the growth was 98.2% in assay [19] and 99.6% in assay [20].

Regarding `COc1ccc(Cc2cnc(NC(=O)c3cc(C)oc3C)s2)cc1`, the growth was 47.7% in assay [1]; 36.8% in assay [2]; 42.7% in assay [3]; 39.6% in assay [4]; 58% in [5]; 40.3% in [6]. Besides, the growth was 25.3% in [7]; 16.5% in [8]; 29.3% in assay [9]; 19.2% in assay [10]; 14.1% in [11]; 51.9% in [12]. Besides, the growth was 45.3% in [13]; 53.6% in assay [14]; 58.5% in [15]; 49.1% in assay [16]; 44.6% in assay [17]; 15% in [18]. Also, the values for the growth in [19] and in assay [20] were 24.5% and 20.6%, respectively.

On to `O=S(=O)(Nc1ccc(Cl)c(C(F)(F)F)c1)c1ccc(-c2cnc(C3CC3)o2)cc1`, for which the growth in assay [1] is 5.31% (active); in assay [2], 31.5%; in assay [3], 10.7%; in assay [4], 35.5%; in assay [5], 3.01% (active); in assay [6], 34.6%. Besides, the growth in assay [7] was 35.6%; in [8], -8.08% (active); in assay [9] it was 9.87% (active); in assay [10], 5.21% (active); in [11], 3.51% (active); in assay [12], 8.83% (active). In addition, the growth in assay [13] was 5.21% (active); in assay [14] it was 19.2%; in [15], 25.7%; in assay [16], 0.753% (active); in [17], 24.3%; in assay [18], 9.38% (active). Besides, the values for the growth in [19] and in [20] were -1.41% (active) and 2.96% (active), respectively.

For `CCc1ccccc1-n1c(-c2ccc(OC)cc2)cc(-c2ccc(OC)cc2)c(C#N)c1=O`, the growth was 90.2% in assay [1]; 94.1% in [2]; 89.8% in [3]; 88.3% in assay [4]; 97.2% in assay [5]; 61.6% in assay [6]. For the same compound, the growth in assay [7] was 77.9%; in assay [8] it was 69.5%; in assay [9], 127%; in [10] it was 133%; in assay [11] it was 98.4%; in assay [12] it was 105%. Further, the growth in assay [13] is 41.7%; in assay [14] it was 92.7%; in assay [15] it was 85.9%; in assay [16], 54%; in assay [17], 85.5%; in assay [18] it was 82.2%. The growth in assay [19] was 17.9%; in [20] it was 72.4%.

For `CCOC(=O)C1=C(C)NC(=O)NC1c1c(Cl)n(CCCl)c2ccccc12` (stereo not given), the growth in [1] is 106%; in [2], 97.8%; in assay [3], 101%; in [4], 68.5%; in [5], 34.1%; in assay [6] it was 99%. Also, the growth in assay [7] is 86.6%; in assay [8] it was 95.3%; in assay [9], -54.5% (active); in [10], 103%; in [11], 102%; in assay [12], 77.3%. Also, the growth in assay [13] was 96.7%; in assay [14], 101%; in [15], 112%; in [16], 104%; in [17], 103%; in assay [18], 98.5%. Besides, the growth in [19] was 93.1%; in [20], 97.1%.

For `O=C(Nc1cccc(Cl)c1)Nc1cccc(Cn2c(=O)[nH]c3ccc(Oc4ncccn4)cc3c2=O)c1`, the growth was 69.6% in [1]; 72.4% in assay [2]; 76% in [3]; 61.8% in assay [4]; 68.9% in [5]; 72.2% in assay [6]. Also, the growth in assay [7] was 63.8%; in assay [8], 48.7%; in assay [9], 32.6%; in [10] it was 6.46% (active); in assay [11], 21.4%; in assay [12] it was 25.3%. The growth is 37.4% in assay [13]; 81.7% in [14]; 13.3% in assay [15]; 70.7% in [16]; 62% in assay [17]; 33.5% in assay [18]. In addition, the growth in assay [19] is 51.8%; in assay [20], 95.5%.

For `CCN(CC)CC(O)COc1c(Br)c(Br)c(Br)c2c1OC(C)(C)C2` (stereo not given), the growth in [1] was 338%; in [2], 105%; in assay [3], 79.4%; in [4], 91.2%; in [5], 58.4%; in assay [6] it was 97.9%. Moreover, the growth in assay [7] was 17.6%; in assay [8], -86.9% (active); in assay [9] it was 45.8%; in [10] it was 22.3%; in assay [11], 16.7%; in [12], 85.5%. Further, the growth in assay [13] was 126%; in assay [14], 93.2%; in assay [15], 82.9%; in assay [16], 97.9%; in assay [17], 607%; in assay [18], 14%. Further, the growth in assay [19] is -69.4% (active); in [20] it was 85%.

Turning to `CSc1oc(C)nc1[P+](c1ccccc1)(c1ccccc1)c1ccccc1`, the growth was 84.4% in assay [1]; 73.8% in assay [2]; 82.2% in assay [3]; 102% in assay [4]; 88.2% in assay [5]; 97.6% in assay [6]. Further, the growth was 88% in assay [7]; 64.5% in assay [8]; 51.8% in assay [9]; 68% in [10]; 30.6% in [11]; 6.31% (active) in [12]. The growth in assay [13] is 60.1%; in assay [14] it was 83.1%; in assay [15] it was 34.6%; in [16], 57.7%; in [17], 60.6%; in [18] it was 36.9%. The growth in assay [19] was 55%; in assay [20] it was 106%.

For the compound `Cn1cc(-c2ccc3nc(-c4ccc(CC(=O)ONc5cc(C(C)(C)C)on5)cc4)cnc3c2)cn1`, the growth in assay [1] was 13%; in [2] it was 39.2%; in assay [3] it was 26.1%; in assay [4], 20.9%; in assay [5], 21.3%; in assay [6], 13.4%. Besides, the growth was 6.91% (active) in assay [7]; 15.6% in assay [8]; 38.8% in assay [9]; 11.6% in [10]; 15.5% in assay [11]; 45.2% in [12]. Moreover, the growth in assay [13] is 33.7%; in [14], 66.1%; in assay [15], 35.4%; in [16], -17.1% (active); in assay [17] it was 10.3%; in assay [18], 48%. The growth was 31% in [19] and 33.2% in [20].

With `CCOC(=O)c1cc2c(n1C)-c1nc(NC(C)=O)sc1CCC2`, the growth in [1] is 89.9%; in [2], 60.7%; in [3], 81.9%; in assay [4], 43.2%; in assay [5] it was 138%; in [6] it was 86.7%. The growth in [7] is 76.4%; in assay [8], 53.2%; in [9], 73.8%; in assay [10] it was 81.6%; in assay [11], 72.6%; in [12] it was 79%. Also, the growth in [13] was 71.2%; in assay [14], 117%; in assay [15], 80.4%; in assay [16], 76.1%; in assay [17], 69.2%; in assay [18], 85.7%. The growth was 60.5% in assay [19] and 85.1% in [20].

These data come from PubChem BioAssay (NCI).
